Screening data deposited in PubChem BioAssay by National Center for Advancing Translational Sciences (NCATS).
Sampled rows, rich in hits. Any-hit rate of the full collection: about 8%.
HT1080 IDH1KD tx: kills HT-1080 cells with IDH1 knockdown; HT-1080 IDH1 knockdown viability, ATP luminescence, 48 h; Potency, µM (highest dose often 46.1 µM), actives largely listed as cytotoxic; actives 2% (n = 360,000)
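Assay cells: HT-1080 with IDH1 knockdown, 750 per well, RPMI/5% FBS. Exposure: 48 h at 37 °C following 2 h pre-incubation. Read: CellTiter-Glo luminescence; fitted concentration-response, curve class assigned.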
KB-V1 MDR tox: KB-V1 MDR subline cytotoxicity; KB-V1 MDR cells viability, CellTiter-Glo, 72 h; Potency, µM (doses to about 46.1 µM), usual class: cytotoxic; actives 3.4% (n = 400,000); further: nearly all actives have a fitted effect of over 60% in size
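KB-V1 cells (P-gp-expressing MDR subline of KB-3-1) in phenol-red-free DMEM with 10% FBS were exposed to library compounds over a concentration series for 72 h at 37 degrees C. Viability read by CellTiter-Glo luminescence; concentration-effect curves fitted after normalization.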
SW480 rerep: induces DNA re-replication in SW480 colon adenocarcinoma cells; actives 1.8% (n = 340,000); AID 624297; Potency, µM (highest dose often 46.1 µM), usual class: activators; SW480 DNA re-replication, Hoechst DNA content imaging, 48 h; further: nearly all actives have a fitted effect of over 55% in size
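Readout is total intensity of Hoechst-stained nuclei, excited at 405 nm and collected at 500-530 nm. Compound treatment lasted 48 hr at 37 C in 5% CO2 before staining.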
HT1080-NT tox: kills 2HG-producing HT-1080-NT fibrosarcoma cells | HT-1080-NT fibrosarcoma viability, CellTiter-Glo ATP luminescence, 48 h | Potency, µM (series often up to 46.1 µM), most hits filed as cytotoxic | actives 1.6% (n = 360,000) | AID 686970;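 further: NT is the 2HG producing partner of a matched IDH1 knockdown line; nearly all actives have a fitted effect of over 55% in size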
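Luminescent CellTiter-Glo readout after 48 hours of compound exposure at 37 degrees C defined viability of HT-1080-NT cells. Activity was normalized to DMSO wells and cell-free media wells; concentration-response curves were fitted and assigned curve classes.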
MCF10A rereplic: induces DNA re-replication in MCF 10a normal breast cells | Potency, µM (highest dose often 46.1 µM), usual class: activators | actives 2.9% (n = 350,000) | MCF 10A DNA re-replication, Hoechst nuclear intensity, 48 h; further: nearly all actives have a fitted effect of over 50% in size
KB-3-1 tox: KB-3-1 parental cell cytotoxicity; KB-3-1 viability, CellTiter-Glo ATP luminescence, 72 h; Potency, µM (titrated, usually from 46.1 µM), actives largely listed as cytotoxic; actives 1.4% (n = 400,000); further: nearly all actives have a fitted effect of over 60% in size
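Viability of parental KB-3-1 cells, measured by CellTiter-Glo luminescence, followed a 72 h incubation at 37 °C with pinned compounds in phenol-red-free DMEM containing 10% FBS.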
Of the large screens only hits and unclear results are named; the others gave an inactive call. The call rests on the fitted dose curve; in most records, active means well fitted curve in the direction sought with a large enough effect; inconclusive means small, poorly fitted or top-dose-only effect, or another doubt; inactive means no such curve, though single readings can be large; an effect the other way counts as inactive or inconclusive.

O=C(NCc1ccc(Cl)cc1)c1noc2c1CCCCC2	KB-V1 MDR tox 21µM, SW480 rerep inconclusive
COCCCN1CN=C(NS(=O)(=O)c2ccc(C)cc2)NC1	none
COc1ccc(-c2cc(C(=O)Nc3ccc(C(N)=O)cc3)c3ccccc3n2)cc1OC	HT1080 IDH1KD tx inconclusive, SW480 rerep 18µM, HT1080-NT tox inconclusive, MCF10A rereplic inconclusive, KB-3-1 tox inconclusive
COc1ccc(NC2=C(Cl)C(=O)N(c3ccccc3)C2=O)c(OC)c1	none
Cc1ccccc1OCc1nc(-c2ccc(NC(=O)c3ccco3)cc2)no1	MCF10A rereplic inconclusive
O=C(Nc1ccc(N2CCN(c3ccc(C(F)(F)F)cn3)CC2)nc1)c1cccs1	SW480 rerep inconclusive
CC(C)(CC(=O)N1CCN(c2ccc(Cl)cc2)CC1)CC1=NS(=O)(=O)c2ccccc2N1	KB-V1 MDR tox 4.1µM, HT1080-NT tox inconclusive, KB-3-1 tox 15µM
Cc1ccc(Cn2ccsc2=NC(=O)COC(=O)C(C)C)cc1	HT1080 IDH1KD tx inconclusive, KB-3-1 tox 16µM
COc1ccc(C2c3ccc4ccccc4c3Oc3ncn(CCCO)c(=N)c32)cc1 (centres undefined)	HT1080 IDH1KD tx inconclusive, SW480 rerep inconclusive, HT1080-NT tox 18.4µM, MCF10A rereplic inconclusive
O=C(NC(=S)Nc1ccccc1)c1ccc(Br)o1	none
CCCc1cc(=O)[nH]c(SCC(=O)c2c(N)n(C3CC3)c(=O)[nH]c2=O)n1	HT1080 IDH1KD tx inconclusive, HT1080-NT tox inconclusive, MCF10A rereplic inconclusive, KB-3-1 tox 16.4µM
Cc1ccc(S(=O)(=O)c2nnn(CC(=O)Nc3ccccc3C)c2N)cc1	KB-V1 MDR tox inconclusive, KB-3-1 tox 16µM (no result: HT1080 IDH1KD tx, SW480 rerep, HT1080-NT tox, MCF10A rereplic)
CN(C)c1ccc(CC(=O)N2CCCCC2c2cc(C(=O)Nc3ccccc3Cl)no2)cc1 (centres undefined)	HT1080 IDH1KD tx inconclusive, HT1080-NT tox 33µM (no result: SW480 rerep, MCF10A rereplic)
Cc1nc2scc(-c3ccccc3)c2c(=O)n1N=C1C=CC(=O)C=C1	HT1080 IDH1KD tx inconclusive, KB-V1 MDR tox inconclusive, SW480 rerep inconclusive, HT1080-NT tox 18µM, MCF10A rereplic inconclusive
CCCc1[nH]nc2c1C(/C(C)=C/c1ccccc1)C(C#N)=C(N)O2 (centres undefined)	HT1080-NT tox inconclusive
COc1ccc(F)cc1C(=O)C1CCCN(Cc2cccn2-c2ccccn2)C1 (centres undefined)	HT1080 IDH1KD tx inconclusive, SW480 rerep inconclusive, HT1080-NT tox inconclusive, MCF10A rereplic inconclusive
COCCNc1oc(-c2ccc(C)cc2)nc1C#N	KB-V1 MDR tox 23µM
CCCn1nc(NC(=O)c2cccs2)c2cc3cc(OC)ccc3nc21	KB-V1 MDR tox inconclusive, SW480 rerep 15µM, MCF10A rereplic inconclusive
CCCCCc1ccnc(CC(=O)c2ccc(OC)cc2)c1	KB-3-1 tox 23µM
CCn1c2ccccc2c2cc(NC(=O)c3ccc(C)c([N+](=O)[O-])c3)ccc21	KB-3-1 tox inconclusive
COCCN1CCn2c(nc3cc(Nc4nnc(C)c5ccccc45)ccc32)C1	SW480 rerep inconclusive
CCOC(=O)Nc1ccc2c(c1)N(C(=O)OC)c1ccccc1CC2	HT1080 IDH1KD tx inconclusive, KB-V1 MDR tox 5.8µM, SW480 rerep inconclusive, HT1080-NT tox inconclusive, MCF10A rereplic inconclusive, KB-3-1 tox inconclusive
CCOC(=O)c1cnc2ccc(OCC)cc2c1NCc1ccccc1OC	HT1080 IDH1KD tx inconclusive, KB-V1 MDR tox 7.31µM, HT1080-NT tox 20.6µM, MCF10A rereplic inconclusive, KB-3-1 tox inconclusive
Cc1c(NC(=O)COC(=O)COc2ccc(Nc3ccccc3)cc2)c(=O)n(-c2ccccc2)n1C	none
Cc1noc(C)c1S(=O)(=O)N1CCN(c2ccc(Cl)cc2)CC1	none
Cc1cc(N2CCN(Cc3cn(C)nc3-c3cccc(Cl)c3)CC2)cc(C)n1	HT1080 IDH1KD tx 16µM, KB-V1 MDR tox inconclusive, SW480 rerep 23µM, HT1080-NT tox 15µM, MCF10A rereplic inconclusive, KB-3-1 tox 9.2µM
CC1(C(=O)NCc2ccccc2Br)CCN1C(=O)Cc1ccc(-c2ccccc2)cc1 (centres undefined)	HT1080 IDH1KD tx inconclusive, KB-V1 MDR tox inconclusive, HT1080-NT tox 16µM, KB-3-1 tox inconclusive (no result: SW480 rerep, MCF10A rereplic)
COc1ccc2nc(NNC(=O)c3cc(=O)c4ccccc4o3)sc2c1	KB-3-1 tox inconclusive
C=C(CN(C)C)C(=O)c1ccc(OC2OC(COC(C)=O)C(OC(C)=O)C(OC(C)=O)C2OC(C)=O)cc1 (centres undefined)	HT1080 IDH1KD tx 4.61µM, KB-V1 MDR tox inconclusive, SW480 rerep 5.8µM, HT1080-NT tox inconclusive, MCF10A rereplic inconclusive, KB-3-1 tox inconclusive
O=C(OCC#CCSc1nnc(-c2ccccc2)o1)c1cc2ccccc2o1	none
Cc1ccccc1Cn1cc(S(=O)(=O)CC(=O)Nc2nccs2)c2ccccc21	KB-V1 MDR tox 16µM, HT1080-NT tox inconclusive, KB-3-1 tox inconclusive
CCOC(=O)c1cnc2ccc(OC)cc2c1NCc1ccccc1	KB-V1 MDR tox 3.66µM
O=C(C1=C[C@@H](C2CCCCC2)C[C@@H](OCCCCO)O1)N1CCN(Cc2ccccc2)CC1	none
Cc1ccc(Cl)c2sc(NC(=O)C3=COCCO3)nc12	MCF10A rereplic inconclusive
COc1cc2nc3n(c(=O)c2cc1OC)-c1cc2ccccc2cc1C(=O)NC3Cc1ccccc1 (centres undefined)	none (no result: SW480 rerep, MCF10A rereplic)
O=C1C(Cl)=C(N2CCC(C(=O)O)CC2)C(=O)c2ccccc21	HT1080 IDH1KD tx inconclusive, KB-V1 MDR tox inconclusive, HT1080-NT tox inconclusive, MCF10A rereplic inconclusive
O=C(CCNc1ccc(F)cc1)c1cccc([N+](=O)[O-])c1	HT1080 IDH1KD tx inconclusive, SW480 rerep inconclusive, HT1080-NT tox inconclusive, MCF10A rereplic inconclusive
COc1ccc2cc3cc(C(=O)N4CCCC(C)C4)oc3nc2c1 (centres undefined)	KB-3-1 tox inconclusive
Cc1ccc(NC(=O)COc2ccccc2C(=O)Nc2ccccc2)cc1Cl	none
Cc1nn(-c2ccccc2)c(N2CCCC2)c1/C=N/NC(=O)c1cc(-c2cccnc2)nc2ccccc12	HT1080 IDH1KD tx inconclusive, KB-V1 MDR tox inconclusive, SW480 rerep inconclusive, MCF10A rereplic 13µM, KB-3-1 tox inconclusive
Cn1nc(-c2ccc(Cl)cc2)c2cc(C(=O)NCCCN3CCCC3)sc21	HT1080 IDH1KD tx inconclusive, SW480 rerep inconclusive, HT1080-NT tox inconclusive, MCF10A rereplic 23.1µM, KB-3-1 tox inconclusive
CN1CCN(C(=O)CCCN2C(=O)/C(=C/c3cccc(Br)c3)SC2=S)CC1	HT1080 IDH1KD tx 18µM, KB-V1 MDR tox inconclusive, SW480 rerep inconclusive, HT1080-NT tox inconclusive, MCF10A rereplic 23µM, KB-3-1 tox inconclusive
CN(c1ccc([N+](=O)[O-])cc1C(=O)Nc1ccccc1)C1CCCCC1	HT1080 IDH1KD tx inconclusive, KB-V1 MDR tox 13µM
COCCNC(=O)C1(C)Cc2c(-c3cccc(C(N)=O)c3)ccnc2O1 (centres undefined)	none (no result: SW480 rerep, MCF10A rereplic)
